The source of these data is PubChem BioAssay (NCATS).

Results filed as inconclusive are left out. Entries that show only a call come without a potency. The source made the active and inactive calls. Calls follow the shape of the dose curve; as a rule, active = well fitted curve in the direction sought with a large enough effect; inconclusive = small, poorly fitted or top-dose-only effect, or another doubt; inactive = no such curve, though single readings can be large; an effect the other way counts as inactive or inconclusive.
Potency is read from the fitted curve at half-maximal effect.

One assay can be described thus: Quantitative highthroughput screen to assess conditional lethalithy of NOMO1 cells grown in RPMI1640 with dialyzed fetal bovine serum (RPMI+ds) (AID 1963877). Also: nearly all actives have a fitted effect of over 30% in size. To be noted: NOMO1 in RPMI+dialyzed FBS viability, ATP luminescence, 48 h; series mostly up to 45.8 µM. Put shortly:
(§1)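 Each medium arm—HPLM with 10% dialyzed FBS, or RPMI1640 with 5 mM glucose and 10% untreated or dialyzed FBS—was screened against an 11-point, 3-fold compound titration for 48 h at 37 °C, with CellTiter-Glo luminescence as endpoint.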
As to `COc1ccc(CCC(=O)Nc2nc3ccc(Cl)cc3s2)cc1OC`, the Potency result was “inactive”.

Consider `CC(=Cc1ccccc1)C=C1SC(=S)N(CC(=O)O)C1=O`, for which the Potency entry is “inactive”.

Regarding `O=C1c2ccccc2-c2n[nH]c3cccc1c23`, the Potency was 23.5 µM (active).

Consider `COc1cc(NC(=O)c2ccc(-c3ccc(Cl)cc3)o2)cc(OC)c1`, for which the Potency is 2.35 µM (active).

Regarding `CCN1CCCC1CNC(=O)c1cc(S(N)(=O)=O)ccc1OC` (stereo unspecified), the Potency result was “inactive”.

Take `CC(C)c1ccc(Cn2ccc3c4c(N)nc(NC5CC5)nc4ccc32)cc1`: the Potency is 5.9 µM (active).

A further assay can be described thus: Quantitative highthroughput screen to assess conditional lethalithy of NOMO1 cells grown in Human Plasma-Like Medium with dialyzed fetal bovine serum (HPLM+ds) (AID 1963878). Also: nearly all actives have a fitted effect of over 35% in size. To be noted: NOMO1 AML cells in HPLM+ds, CellTiter-Glo viability, 48 h; series mostly up to 45.8 µM. Put shortly:
as §1
`CCCCC(=O)O[C@]1(C(=O)CO)[C@@H](C)C[C@H]2[C@@H]3CCC4=CC(=O)C=C[C@]4(C)[C@@]3(F)[C@@H](O)C[C@@]21C`: the Potency result is “inactive”.

Regarding `CC(=O)OCC(=O)[C@@]1(O)[C@H](C)C[C@H]2[C@@H]3C=C(C)C4=Cc5c(cnn5-c5ccccc5)C[C@]4(C)[C@@H]3[C@@H](O)C[C@@]21C`, the Potency result is “inactive”.

As for `COCCOc1ccc2c(c1)ncn2-c1ccc2cccc(N3CCC(N)CC3)c2n1`, the Potency was 14.8 µM (active).

For the compound `CC1(C)O[C@@H]2C[C@H]3[C@@H]4CCC5=CC(=O)C=C[C@]5(C)[C@@H]4[C@@H](O)C[C@]3(C)[C@]2(C(=O)CO)O1`, the Potency result was “inactive”.

Regarding `Clc1ccc2c(N3CCN(CCCN4CCN(c5ccnc6cc(Cl)ccc56)CC4)CC3)ccnc2c1`, the Potency result was “inactive”.

A short description of a further assay: Quantitative highthroughput screen to assess conditional lethalithy of P12 Ichikawa cells grown in Human Plasma-Like Medium with dialyzed fetal bovine serum (HPLM+ds) (AID 1963879). Also: nearly all actives have a fitted effect of over 35% in size. To be noted: ATP luminescence, 48 h; Potency: viability; series mostly up to 45.8 µM. Put shortly: as §1
`O=c1n(CCCN2CCN(c3cccc(Cl)c3)CC2)nc2ccccn12`: the Potency entry is “inactive”.

In the case of `CC(C)OC(=O)C(C(=O)OC(C)C)=C1SC=CS1`, the Potency result was “inactive”.

Turning to `CNC(=O)c1cc(COc2nnc(Nc3ccc(Cl)cc3)c3ccoc23)ccn1`, the Potency entry is “inactive”.

Consider `Cc1cc(CS(=O)(=O)c2ccccc2)cc(OCc2ccc(CN3CCC[C@H]3CO)cc2)c1`, for which the Potency was 0.743 µM (active).

On to `COc1ccc(Nc2nccc(NCCO)n2)cc1`, for which the Potency result was “inactive”.

In the case of `C[C@H]1Oc2cc(cnc2N)-c2c(nn(C)c2C#N)CN(C)C(=O)c2ccc(F)cc21`, the Potency entry was “inactive”.

On to `NC(=O)N1c2ccccc2CC(=O)c2ccccc21`, for which the Potency entry was “inactive”.

With `Cc1cncc2cccc(S(=O)(=O)N3CCCN(C(=O)CN)C[C@@H]3C)c12`, the Potency was 5.26 µM (active).

`COC1=C(OC)C(=O)C(CC=C(C)CCC=C(C)CCC=C(C)CCC=C(C)CCC=C(C)CCC=C(C)CCC=C(C)CCC=C(C)CCC=C(C)CCC=C(C)C)=C(C)C1=O`: the Potency result was “inactive”.

In the case of `CON=C(C(=O)N[C@@H]1C(=O)N2C(C(=O)O)=C(Cn3ccc(=N)n3CCO)CS[C@H]12)c1csc(N)n1`, the Potency result is “inactive”.

As to `COC(=O)C1=C(C)NC(C)=C(C(=O)OC(C)C)C1c1cccc2nonc12` (stereo unspecified), the Potency result is “inactive”.

For `Clc1cccc(-n2nnnc2NCc2ccccc2Oc2ccccn2)c1Cl`, the Potency entry was “inactive”.

With `CC[C@H](CO)Nc1nc(NCc2ccccc2)c2ncn(C(C)C)c2n1`, the Potency result is “inactive”.

For the compound `C1=CCOCc2cc(ccc2OCCN2CCCC2)Nc2nccc(n2)-c2cccc(c2)OCC1`, the Potency was 10.5 µM (active).

For the compound `Fc1ccc(C(c2ccc(F)cc2)N2CCN(CC=Cc3ccccc3)CC2)cc1`, the Potency result is “inactive”.

Take `CNC1[C@H](O)C(O[C@@H]2C(O)C(O[C@H]3O[C@H]([C@@H](C)NC)CC[C@H]3N)[C@@H](N)C[C@H]2N)OC[C@]1(C)O` (stereo partly specified): the Potency result is “inactive”.

Take `COc1ccc(CC2=NN3C([C@@H](CCc4ccccc4)[C@@H](C)O)=NC(C)C3C(=O)N2)cc1OC` (stereo partly specified): the Potency entry is “inactive”.

As to `CCOC(=O)O[C@]1(C(=O)OCCl)CC[C@@H]2[C@H]3CCC4=CC(=O)C=C[C@]4(C)[C@@H]3[C@@H](O)C[C@@]21C`, the Potency result is “inactive”.

For the compound `CC(C)=CCCC(C)=CCCC(C)=CCCC(C)=CCCC(C)=CCCC(C)=CCCC(C)=CCCC(C)=CCCC(C)=CCO`, the Potency entry was “inactive”.

With `NC1CCC(Nc2nc(Nc3ccc(C(=O)N4CCCCC4)cc3)c3ncn(-c4cccc(F)c4)c3n2)CC1` (stereo unspecified), the Potency result was “inactive”.

In the case of `CC=CC1=C(C(=O)O)N2C(=O)[C@H](NC(=O)[C@H](N)c3ccc(O)cc3)[C@@H]2SC1`, the Potency is 9.35 µM (active).

As for `COc1ccc2nc(S(=O)Cc3ncc(C)c(OC)c3C)[nH]c2c1` (stereo unspecified), the Potency result is “inactive”.

In the case of `CC1(C)[C@H](O[C@H]2O[C@H](C(=O)O)[C@@H](O)[C@H](O)[C@H]2O[C@@H]2O[C@H](C(=O)O)[C@@H](O)[C@H](O)[C@H]2O)CC[C@@]2(C)[C@H]1CC[C@]1(C)[C@H]2C(=O)C=C2[C@H]3C[C@@](C)(C(=O)O)CC[C@]3(C)CC[C@]21C`, the Potency entry is “inactive”.

Regarding `COC(=O)[C@@H]1CC2=CC(=O)CC[C@]2(C)[C@@]23O[C@@H]2C[C@@]2(C)[C@H](CC[C@@]24CCC(=O)O4)[C@@H]13`, the Potency result is “inactive”.

As for `CCOc1cc2ncc(C#N)c(Nc3ccc(F)c(Cl)c3)c2cc1NC(=O)C=CCN(C)C`, the Potency was 3.72 µM (active).

As to `O=C1C(CCC(O)c2ccc(F)cc2)C(c2ccc(O)cc2)N1c1ccc(F)cc1` (stereo unspecified), the Potency entry was “inactive”.

As to `CS(=O)(=O)c1ccc(C(=O)Nc2ccc(Cl)c(-c3ccccn3)c2)c(Cl)c1`, the Potency result is “inactive”.

With `O=c1c(-c2ccc(O)cc2)coc2cc(O[C@@H]3O[C@H](CO)[C@H](O)[C@H](O)[C@H]3O)ccc12`, the Potency entry is “inactive”.

`Nc1ccc(S(=O)(=O)Nc2ccnn2-c2ccccc2)cc1`: the Potency result was “inactive”.

As to `COc1ccc(CCC(=O)Nc2nc3ccc(Cl)cc3s2)cc1OC`, the Potency entry was “inactive”.

`CC(=Cc1ccccc1)C=C1SC(=S)N(CC(=O)O)C1=O`: the Potency result is “inactive”.

For the compound `O=C1c2ccccc2-c2n[nH]c3cccc1c23`, the Potency is 14.8 µM (active).

Take `COc1cc(NC(=O)c2ccc(-c3ccc(Cl)cc3)o2)cc(OC)c1`: the Potency result is “inactive”.

As to `CCN1CCCC1CNC(=O)c1cc(S(N)(=O)=O)ccc1OC` (stereo unspecified), the Potency result was “inactive”.

`CC(C)c1ccc(Cn2ccc3c4c(N)nc(NC5CC5)nc4ccc32)cc1`: the Potency was 3.72 µM (active).
